High-throughput results as filed in PubChem.
Hsp90 Hop PPI – qHTS Assay for Disrupters of an Hsp90 Co-Chaperone Interaction | AlphaScreen TPR2A-His6 binding biotin-Hsp90 C-terminal peptide | AID 595, 2007 | Hsp90 C-terminal peptide / TPR2A (Hop) interaction, human | 0.44% of 71,000 active | Potency, µM (titrated, usually from 57 µM), inactives show top-dose activity change, negative = inhibition; active means well fitted curve in either direction with a large enough effect; inconclusive means small, poorly fitted or top-dose-only effect, or another doubt; further: potency means the concentration at half of the fitted maximal effect; on the % scale 0 is the no-effect control and ±100 the full control effect
UbGFP stabilizer – Ubiquitin-GFP Assay. Ubiquitin-GFP reporter cells, proteasome inhibition, GFP fluorescence; response scale: untreated = 0%, 10 µM MG-132 = 100%. Potency, µM (series often up to 45.9 µM), without a hit: at the top dose activation (GFP accumulation), hits mostly activators. 67,000 tested, under 10 active. AID 526, 2006; active means well fitted activation curve with a large enough effect, not every such curve was filed as active; inconclusive means small, poorly fitted or top-dose-only effect, or another doubt; inactive means no such curve, though single readings can be large or run the other way; further: potency means the concentration at half of the fitted maximal effect
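U2OS cells stably expressing ubiquitin(G76V)-GFP, seeded overnight in 0.5% FBS medium, were exposed to compounds (qHTS, 46 uM to 2.9 nM) for 4 hr at 37 °C. GFP-positive cells were counted by laser cytometry (488 ex/515 em), normalized between basal and 10 uM MG-132.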
HBB splicing – qHTS Assay for Modulators of Hemoglobin Beta Chain Splicing | 0.06% of 65,000 active | HBB splicing reporter cell assay, activation; EGFP reporter with mutant IVS2-654 intron; response scale: normalised to 500 nM splice-correcting PNA | Potency, µM (top dose mostly 46.1 µM), without a hit: top-dose activation, actives largely listed as activators; further: potency means the concentration at half of the fitted maximal effect; 0% is about no effect
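Compounds were applied for 2 days to HeLa EGFP-654 cells, 500/well in Optimem with 2% FCS. The reporter's EGFP is disrupted by mis-splicing of beta-globin intron IVS2-654. Readout: summed well GFP fluorescence from 488 nm laser scanning; reference was 500 nM antisense […] 654 PNA.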
GFP derepression – qHTS Assay for Epigenetic Modulators | mouse C127i GFP locus derepression, cytometry, 30 h | 0.09% of 68,000 active | AID 597, 2007 | Potency, µM (top dose mostly 46.1 µM), for the others: top-dose GFP derepression (activation); further: % of control where 0% means no effect
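Locus derepression in mouse mammary C127i cells whose integrated CMV-GFP reporter is normally silent; GFP expression after 30 h compound treatment was quantified by counting fluorescent cells.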
PK Bst – Pyruvate Kinase; AID 361, 2006; Potency, µM; purified pyruvate kinase, luminescence ATP production; ribose 5-phosphate activator present at AC10; 1.2% of 51,000 active; in the data active means potency below about 11 µM; inconclusive means mostly about 12 µM to 25 µM;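 the screen sought inhibitors and activators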;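 further: potency means the concentration at half of the fitted maximal effect; scaled between full activation by ribose 5 phosphate and full inhibition by luteolin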
USP2a inhib – qHTS Assay for Inhibitors of Ubiquitin-specific Protease USP2a. Ubiquitin carboxyl-terminal hydrolase 2 (Homo sapiens), O75604. USP2a enzymatic assay, qHTS inhibition. Potency, µM (top dose mostly 38.3 µM), for the others: at the highest dose activity change, negative = inhibition, most hits filed as inhibitors. 0.1% of 60,000 active. AID 927, 2007; further: potency means the concentration at half of the fitted maximal effect; nearly all actives have a fitted effect of over 60% in size
Target sequence (O75604 whole entry, looked up): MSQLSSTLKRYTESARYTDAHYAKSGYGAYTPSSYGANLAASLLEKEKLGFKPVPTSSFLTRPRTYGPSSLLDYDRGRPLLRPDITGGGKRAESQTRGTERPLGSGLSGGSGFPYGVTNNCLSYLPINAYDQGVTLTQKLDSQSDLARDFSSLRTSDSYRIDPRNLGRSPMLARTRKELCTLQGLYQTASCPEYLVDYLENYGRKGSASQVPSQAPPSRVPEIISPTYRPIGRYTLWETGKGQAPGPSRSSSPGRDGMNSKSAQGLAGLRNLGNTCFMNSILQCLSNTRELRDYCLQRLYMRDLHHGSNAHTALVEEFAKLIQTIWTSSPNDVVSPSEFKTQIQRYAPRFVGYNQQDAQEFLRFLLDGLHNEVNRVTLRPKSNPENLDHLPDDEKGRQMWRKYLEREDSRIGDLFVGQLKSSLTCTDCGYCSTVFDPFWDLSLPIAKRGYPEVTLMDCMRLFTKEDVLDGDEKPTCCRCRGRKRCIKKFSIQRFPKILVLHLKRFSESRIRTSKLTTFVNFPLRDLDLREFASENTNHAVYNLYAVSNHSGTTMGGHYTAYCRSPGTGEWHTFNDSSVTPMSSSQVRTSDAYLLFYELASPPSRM
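Coupled readout: USP2-cleaved Ub-PLA2 (20nM final) turns over NBD C6-HPC (20uM final), Ex 460nm/Em 535nm after 2.5 h, time-zero read flagging artifacts. Enzyme (20nM final, pH 8.0 Tris) given 30 min RT with compound first; NEM defines full inhibition.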
Numbers without * were called inactive; i = inactive; ? = inconclusive; . = no result shown; [ ] = another dose, or the depositor's remark. In the library only some 1.3% were active in any assay of this set; here they are far more common. Unless noted, the call rests on the fitted dose curve; in most records, active means well fitted curve in the direction sought with a large enough effect; inconclusive means small, poorly fitted or top-dose-only effect, or another doubt; inactive means no such curve, though single readings can be large; an effect the other way counts as inactive or inconclusive.

SMILES | Hsp90 Hop PPI | UbGFP stabilizer | HBB splicing | GFP derepression | PK Bst | USP2a inhib
CCc1[nH]nc2c1C(c1cccnc1)C(C#N)=C(N)O2 (stereo not given) | -2.4% | 9.3% | -1.1% | 2.7% | >57 | 0.5%
CCOC(=O)c1c(N)sc(C(=O)Nc2ccc3c(c2)OCO3)c1C | -6.1% | -14.4% | -0.6% | -0.4% | 1.03* | 14.5%
O=C(Oc1cccc2cccnc12)c1ccc(Br)o1 | 25.1µM* | -2.5% | . | 5.01µM* | i | ?
Cc1cc(OC2CCCCC2)nc(-c2ccccc2O)n1 | 3.16µM* | 1.2%[9.17 µM] | 0.1%[0.0738 µM] | -1.6% | . | -5.0%[7.66 µM]
CC(C)[C@H]1C(=O)C(C(N)=O)=C(O)[C@]2(O)C(=O)C3=C(O)c4c(O)ccc(N(C)C)c4C[C@H]3C[C@@H]12 | ? | 3.1% | 1.5% | 1.6% | . | 23.8%
CN(O)/C=c1/ccc2c(n1)C(=O)C=CC=2 | 2µM* | 7.1% | 4.1%[1.84 µM] | 1.6% | >57 | 22.9%
Nc1nc(Nc2ccccc2)nc2ccccc12 | -1.7% | 1.9% | -0.2%[57.5 µM] | -2.3% | 5.47* | .
CO[C@]1(NC(=O)Cc2cccs2)C(=O)N2C(C(=O)O)=C(COC(N)=O)CS[C@H]21 | 0.2%[26 µM] | -0.4%[20.5 µM] | 1.8%[20.6 µM] | 0.0%[20.6 µM] | . | -10.3%[17.1 µM]
CCN1C(=S)SC(=O)C1=C1C=C(C)N(Cc2ccco2)C(C)=C1 | -18.2% | -7.9% | 12.6µM* | 8.3% | . | 16.1%
CCOC(=O)CSc1nc(-c2ccncc2)ccc1C#N | . | . | . | -0.4%[20.6 µM] | i | .
CCCOc1ccc(-c2nnc(-c3ccco3)o2)cc1 | 1.1% | 2.4% | . | 1.3% | 3.41* | 0.8%
Cc1ccc(C(=O)O[C@@H](C(=O)O)[C@@H](OC(=O)c2ccc(C)cc2)C(=O)O)cc1 (tested in a mixture with another compound) | -7.5% | -9.2% | 3.1% | -2.2% | . | -1.4%
CC1(C)CCC(NC(=O)[C@H](N)CCC(=O)O)CC1 | 4.8% | 0.1% | 3.0% | -0.1% | . | -2.1%
O=C(/C=C/Nc1ccc(F)cc1)c1ccco1 | -5.7% | -1.7% | -0.8% | 2.3% | 3.73* | 3.4%
c1ccc(/N=C2\N=C(Nc3ccccn3)c3ccccc32)nc1 | -21.4% | -2.0% | -0.4%[57.5 µM] | 12.6µM* | . | 3.2%
C[C@H]1[C@H](C)CC[C@]2(C(=O)O)CC[C@]3(C)C(=CC[C@@H]4[C@]5(C)C[C@H](O)[C@@H](O)[C@@](C)(CO)[C@@H]5[C@H](O)C[C@@]43C)[C@H]12 | -2.2%[11 µM] | -0.6%[9.17 µM] | -0.9%[9.22 µM] | 0.0%[9.22 µM] | . | .
CC(=O)NC12CC3CC(C1)CC(C(=O)OCC(=O)Nc1ncc(Cl)c(C)c1Cl)(C3)C2 | -4.4% | -1.7% | -0.8% | -1.1% | >57 | 30.4%
CS(=O)(=O)c1ccc2nc(NC(=O)c3cccs3)sc2c1 | -3.5% | 2.0% | -1.0% | -2.0% | 2.21* | -1.5%
Nc1c(S(=O)(=O)O)cc(Nc2ccc(Nc3nc(Cl)nc(Nc4ccc(S(=O)(=O)O)cc4)n3)c(S(=O)(=O)O)c2)c2c1C(=O)c1ccccc1C2=O | ? | -2.6% | 1.0% | -1.1% | . | 7.94µM*
COCCn1c(C)cc(C(=O)COC(=O)c2n[nH]c3ccccc23)c1C | -12.9% | . | -1.2%[0.369 µM] | 0.0% | 1.4* | 31.7%
CCCn1c(-c2ccc(F)cc2)nc2c(NCCN3CCSCC3)nc(C)nc21 | -3.9% | 1.8% | -0.7% | . | . | .
COC1=CC(=O)C[C@@H](C)[C@@]12Oc1c(Cl)c(OC)cc(OC)c1C2=O | -3.2% | -6.5% | . | 0.0%[9.22 µM] | . | .
Cc1cc(OCc2ccc(F)cc2)nc(-c2ccccc2O)n1 | 25.1µM* | 0.1% | 0.2%[9.22 µM] | -1.9% | . | -6.7%
c1ccc(CCCc2nc(-c3ccccn3)no2)cc1 | 0.6% | 4.0% | -0.5% | -2.0% | >57 | 6.6%
CCOc1ccc2nc(NC(=O)CSc3nnc(-c4ccncc4)n3CC3CCCO3)sc2c1 (stereo not given) | 1.1% | -2.0% | -0.1%[57.5 µM] | 4.5% | 4.67* | .
Clc1ccc(Cn2ncc3c(NCc4ccco4)ncnc32)c(Cl)c1 | -7.2% | -5.0% | -0.4% | 2.9% | >57 | 31.3%
Cn1nc(-c2ccccc2)c2nc3ccccc3nc21 | ? | 0.0% | -3.6%[57.5 µM] | -2.2% | 7.97* | 9.7%
NC(=O)c1cc(Br)cc2c3c([nH]c12)CCCC3 | -6.9% | . | 5.6%[0.369 µM] | -2.1% | 0.687* | ?
O=C(O)c1ccc(COc2ccccc2Cl)cc1 | -1.3% | -4.1% | -0.5%[57.5 µM] | 4.3% | >57 | 0.9%
